High-throughput results deposited in PubChem by National Center for Advancing Translational Sciences (NCATS).
ELG1 DNA repair: qHTS screen for small molecules that inhibit ELG1-dependent DNA repair in human embryonic kidney (HEK293T) cells expressing luciferase-tagged ELG1; HEK293T ELG1-luciferase reporter, luminescence, 16 h; DNA damage induced by 5-fluorouridine; Potency, µM (highest dose often 46.1 µM), without a hit: top-dose activity change, negative = inhibition, usual class: inhibitors; hit rate 2.3% among 330,000; note: potency is the fitted concentration of half-maximal effect; nearly all actives have a fitted effect of over 55% in size
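5-Fluorouridine DNA damage + compound/DMSO, 2,000 cells/well, 16 h, 37 °C/5% CO2. ONE-Glo, 30 min RT, luminescence. Readout = decrease in reporter signal.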
TDP1 cell noCPT: qHTS for Inhibitors of human tyrosyl-DNA phosphodiesterase 1 (TDP1): qHTS in cells in absence of CPT. DT40 Tdp1-/- hTDP1 cells, no CPT, ATP luminescence, 48 h. AID 686978, 2013. Potency, µM (top dose mostly 46.2 µM), without a hit: at the top dose activity change, negative = growth inhibition, usual class: inhibitors. hit rate 15% among 420,000; note: potency is the fitted concentration of half-maximal effect; nearly all actives have a fitted effect of over 55% in size
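Camptothecin absent (DMSO only). Human TDP1-complemented DT40 knockout cells, 400 cells/well, 37 °C for minimum 48 hr; ATP measured via CellTiter-Glo, 30 min dark incubation, luminescence.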
TDP1 cell CPT: qHTS for Inhibitors of human tyrosyl-DNA phosphodiesterase 1 (TDP1): qHTS in cells in presence of CPT; Potency, µM (highest dose often 46.2 µM), for inactives: at the top dose activity change, negative = growth inhibition, most hits filed as inhibitors; chicken DT40 Tdp1-/-;hTDP1 cells + 20 nM CPT, ATP luminescence, 48 h; hit rate 12% among 420,000; AID 686979, 2013; note: potency is the fitted concentration of half-maximal effect; nearly all actives have a fitted effect of over 55% in size
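Chicken DT40 Tdp1-/- cells stably complemented with human TDP1 were seeded at 400 cells/well in medium containing 20 nM camptothecin, exposed to pin-transferred compounds, and grown at 37 °C for at least 48 hr. Viability was read as ATP luminescence.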
TDP1 inh: qHTS Assay for Inhibitors of Tyrosyl-DNA Phosphodiesterase (TDP1); Tyrosyl-DNA phosphodiesterase 1 (Homo sapiens), Q9NUW8; recombinant TDP1, AlphaScreen DNA substrate cleavage; hit rate 0.28% among 350,000; AID 485290, 2010; Potency, µM (top dose mostly 130 µM), for inactives: top-dose activity change, negative = inhibition, actives largely listed as inhibitors; note: potency is the fitted concentration of half-maximal effect; nearly all actives have a fitted effect of over 40% in size
Target sequence (Q9NUW8 whole entry, looked up): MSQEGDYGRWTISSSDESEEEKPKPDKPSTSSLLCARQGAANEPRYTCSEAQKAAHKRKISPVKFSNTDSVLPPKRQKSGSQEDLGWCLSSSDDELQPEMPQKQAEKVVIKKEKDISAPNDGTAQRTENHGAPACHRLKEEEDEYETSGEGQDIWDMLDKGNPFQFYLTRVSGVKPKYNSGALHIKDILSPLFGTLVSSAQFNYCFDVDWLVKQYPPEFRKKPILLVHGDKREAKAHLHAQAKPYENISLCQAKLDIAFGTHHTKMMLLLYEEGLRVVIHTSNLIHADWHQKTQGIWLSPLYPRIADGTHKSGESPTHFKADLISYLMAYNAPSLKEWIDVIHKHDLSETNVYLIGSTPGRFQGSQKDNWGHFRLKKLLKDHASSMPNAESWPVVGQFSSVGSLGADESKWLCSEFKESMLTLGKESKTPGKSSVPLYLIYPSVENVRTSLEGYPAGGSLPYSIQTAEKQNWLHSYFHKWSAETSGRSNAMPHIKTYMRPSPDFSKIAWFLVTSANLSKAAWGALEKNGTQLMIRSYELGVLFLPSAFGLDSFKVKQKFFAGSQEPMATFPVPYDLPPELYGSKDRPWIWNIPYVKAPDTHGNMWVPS
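Recombinant human Tdp1 (E. coli-expressed, 1 nM final) preincubated with compounds 15 min at room temperature, then 5'-biotin/3'-phosphotyrosine-FITC DNA substrate (15 nM final) added for 5 min. AlphaScreen beads (10 ug/ml final) added 10 min; cleavage lowers signal.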
Giardia kill: Small Molecules that selectively kill Giardia lamblia: qHTS. activity change, % at 7.66 µM, hits read low. Giardia lamblia trophozoite viability. hit rate 0.15% among 340,000. AID 540267, 2011; in the data active = activity change below about -80%; inconclusive = between about -30% and that limit;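 note: parasites exposed to compound for two days anaerobically before the ATP read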
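Giardia lamblia trophozoites (100 cells/well) were incubated with compounds for 48 h at 37 deg C under anaerobic conditions. Viability was read as ATP content by one-step luminescence after 15-30 min at room temperature.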
IL-1B inflam inh: qHTS for Inhibitors of Inflammasome Signaling: IL-1-beta AlphaLISA Primary Screen; THP-1 LPS/ATP IL-1B secretion, AlphaLISA, 16 h; active compounds read low; AID 743279, 2014; activity change, % at 57.5 µM; hit rate 4.7% among 360,000; in the data active = activity change below about -50%; inconclusive = mostly about -30% to -49%
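THP-1 cells pretreated 1 hr with compounds (up to 57.5 uM final), then stimulated with LPS (250 ng/mL final) plus ATP (1.25 mM final); secreted IL-1B measured by AlphaLISA after 16 hr, decreased signal indicating inhibition.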
Active calls of the source: *; [ ] = dose if it differs, or a comment. The list is not random: actives were taken first. Their share in the collection is about 19%. Unless noted, calls come from the whole dose curve; as a rule, active = well fitted curve in the direction sought with a large enough effect; inconclusive = small, poorly fitted or top-dose-only effect, or another doubt; inactive = no such curve, though single readings can be large; an effect the other way counts as inactive or inconclusive. % is set by controls: 0 for no effect and ±100 for the full control effect.

Results for CCCCOc1ccc(CNC(=O)c2ccc(NC(=O)N3CCSc4ncccc43)cc2)cc1 ?
TDP1 cell noCPT: inconclusive; TDP1 cell CPT: inconclusive; TDP1 inh: 5.6%

How did COc1cc(-c2cc(OC)c3c(C)oc(C)c3c(=O)c2)ccc1OC(=O)c1cccc(C)c1 do in these assays?
TDP1 cell noCPT: 13µM*; TDP1 cell CPT: 23.1µM*; TDP1 inh: 4.7%

Results for COc1cccc(Nc2nc3ccc(OC)cc3s2)c1 ?
ELG1 DNA repair: inconclusive; TDP1 cell noCPT: inconclusive; TDP1 cell CPT: -23.6%; TDP1 inh: 0.0%; Giardia kill: 3.5; IL-1B inflam inh: -172.3*

What do the screens show for `CCCCN(C)C(=O)C1CCC(Cn2c(=O)[nH]c3ccsc3c2=O)CC1` (stereo unspecified)?
TDP1 cell noCPT: inconclusive; TDP1 cell CPT: inconclusive; TDP1 inh: 5.8%

How did Cc1ccc(C)c(N2CCN(c3nccn4nc(-c5ccc(Br)cc5)cc34)CC2)c1 do in these assays?
TDP1 cell noCPT: 6.3%; TDP1 cell CPT: -4.2%; TDP1 inh: 0.9%

How did CC(=O)c1c(C)oc2ccc(N(C(C)=O)S(=O)(=O)c3ccc(F)cc3C)cc12 do in these assays?
ELG1 DNA repair: inconclusive; TDP1 cell noCPT: 16.4µM*; TDP1 cell CPT: 11.6µM*; TDP1 inh: 2.2%; Giardia kill: -11.1; IL-1B inflam inh: -7.0

Results for CCn1nnnc1NCc1c(OC)ccc2ccccc12 ?
ELG1 DNA repair: -6.3%; TDP1 cell noCPT: 3.2%; TDP1 cell CPT: -4.4%; TDP1 inh: 0.0%; Giardia kill: -2.0; IL-1B inflam inh: -17.5

What do the screens show for `Cc1ccc(NC(=O)CSc2ccccc2NC(=O)c2ccccc2Cl)cc1Cl`?
ELG1 DNA repair: 23.1µM*; TDP1 cell noCPT: 18.4µM*; TDP1 cell CPT: inconclusive; TDP1 inh: inconclusive; Giardia kill: -10.4; IL-1B inflam inh: 0.0

Results for CC(O)c1nc2ccccc2n1CCCOc1ccccc1 (stereo unspecified) ?
ELG1 DNA repair: -6.4%; TDP1 cell noCPT: 16.4µM*; TDP1 cell CPT: inconclusive; Giardia kill: -16.6; IL-1B inflam inh: 63.2

What do the screens show for `Cc1ccc(S(=O)(=O)N2CCC(=O)N(CCOC(=O)Nc3cc(C)cc(C)c3)CC2)cc1`?
ELG1 DNA repair: -24.0%; TDP1 cell noCPT: inconclusive; TDP1 cell CPT: 16.4µM*; TDP1 inh: -5.1%; Giardia kill: 3.1; IL-1B inflam inh: -12.5

What do the screens show for `N/C(=N\OC(=O)c1ccc(Cl)cc1Cl)c1ccncc1`?
ELG1 DNA repair: inconclusive; TDP1 cell noCPT: 2.5%; TDP1 cell CPT: -14.2%; Giardia kill: 3.0; IL-1B inflam inh: -23.3

What do the screens show for `CCC(Sc1nc2nccnc2c(=O)n1Cc1ccc(F)cc1)C(=O)NC1CCCCC1` (stereo unspecified)?
TDP1 cell noCPT: inconclusive; TDP1 cell CPT: 20.6µM*; TDP1 inh: 2.6%

Results for COc1ccc(Cl)cc1S(=O)(=O)Nc1ccc2c(c1)n(C)c(=O)n2C ?
ELG1 DNA repair: inconclusive; TDP1 cell noCPT: inconclusive; TDP1 cell CPT: 14.6µM*; TDP1 inh: 8.0%; Giardia kill: 6.4; IL-1B inflam inh: 24.8

Results for O=C(Cn1c(SCCOc2ccccc2)nc2ccccc21)N1CCOCC1 ?
TDP1 cell noCPT: -16.2%; TDP1 cell CPT: -1.1%; TDP1 inh: 8.6%

What do the screens show for `CC1=C(C(=O)O)N2C(=O)[C@@H](NC(=O)[C@H](N)C3=CCC=CC3)[C@H]2SC1`?
TDP1 cell noCPT: -14.4%; TDP1 cell CPT: inconclusive

What do the screens show for `COc1ccc(CCNC(=O)C2CCCN2C(=O)Nc2ccc(F)cc2)cc1OC` (stereo unspecified)?
ELG1 DNA repair: -6.0%; TDP1 cell noCPT: -8.0%; TDP1 cell CPT: 5.0%; Giardia kill: 9.3; IL-1B inflam inh: 22.3

Results for CCN(CC(=O)Nc1cccc(OC)c1)CC(=O)Nc1ccc(Br)c(C)c1 ?
ELG1 DNA repair: inconclusive; TDP1 cell noCPT: -6.0%; TDP1 cell CPT: inconclusive; Giardia kill: 2.3; IL-1B inflam inh: -68.4*

What do the screens show for `Cc1ccc(-c2noc(C3CCCN(C(=O)c4ccccc4Br)C3)n2)o1` (stereo unspecified)?
ELG1 DNA repair: inconclusive; TDP1 cell noCPT: inconclusive; TDP1 cell CPT: -29.5%; Giardia kill: 2.2; IL-1B inflam inh: 21.1

What do the screens show for `CN1CCN(CC(O)COc2ccc(Cl)cc2)CC1` (stereo unspecified)?
ELG1 DNA repair: 0.0%; TDP1 cell noCPT: -5.3%; TDP1 cell CPT: 2.3%; TDP1 inh: 2.3%; Giardia kill: 16.0; IL-1B inflam inh: 12.6

What do the screens show for `Cc1ccc(C)c(OCCn2c(CCNC(=O)C3CCCCC3)nc3ccccc32)c1`?
TDP1 inh: -3.5%; Giardia kill: 3.0

How did CC(=O)c1c(C)[nH]c(C(=O)OCC(=O)N2CC(C)OC(C)C2)c1C (stereo unspecified) do in these assays?
ELG1 DNA repair: 28.5%; TDP1 cell noCPT: -14.3%; TDP1 cell CPT: -5.1%; Giardia kill: -12.9; IL-1B inflam inh: 25.0

What do the screens show for `COc1ccccc1NC(=O)Cn1nc(-c2ccc(Cl)cc2)c2ccccc2c1=O`?
ELG1 DNA repair: -3.6%; TDP1 cell noCPT: -25.6%; TDP1 cell CPT: -29.0%; TDP1 inh: 7.5%; Giardia kill: -1.6; IL-1B inflam inh: 3.5

How did N=c1c(-c2nc3ccccc3[nH]2)cc(C(=O)c2cccs2)nn1-c1ccccc1 do in these assays?
ELG1 DNA repair: inconclusive; TDP1 cell noCPT: 23.1µM*; TDP1 cell CPT: 29.1µM*; TDP1 inh: 0.0%; Giardia kill: 4.2; IL-1B inflam inh: -27.0

What do the screens show for `CS(=O)(=O)c1ccc(-c2cc(NC=O)c3ncc(-c4ccc(F)cc4)n3c2)cc1`?
TDP1 cell noCPT: 23.1µM*; TDP1 cell CPT: 23.1µM*; IL-1B inflam inh: -13.7

What do the screens show for `COc1ccc(S(=O)(=O)NCCc2csc(-c3ccc(F)cc3)n2)cc1F`?
TDP1 cell noCPT: 25.9µM*; TDP1 cell CPT: 23.1µM*; TDP1 inh: 5.3%
